Molecules are shown by their SMILES. The panel holds about 83,000 compounds, 20% with a hit somewhere; the sample as a whole holds those more often.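 Percent growth is the endpoint: 0 to 100 indicates growth inhibition (40 means 60% inhibition), 0 means no net growth, and negative values indicate cell death.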 Unmarked numbers belong to inactive results. Calls of active or inactive are those of the source. Rule for the calls: active = growth percent below 10; inactive = the rest.

This experiment relates to HL-60(TB) leukemia. The experiment can be described thus: NCI-60 one-dose screen, 48 h (100 = growth as untreated, 0 = no growth, -100 = all killed). The note with it: 10 µM unless noted.
Consider `CN(/C(N)=N/N=C/c1c2ccccc2cc2ccccc12)C1CCCCC1`, for which the growth was 35.4%. For `Cc1ccccc1NS(=O)(=O)c1cccc(C(=O)Nc2ccc(Br)cc2)c1` the value was 27.6% [25 µM]; for `COc1ccc2c(c1)c(-c1nc(-c3c[nH]c4ncccc34)cs1)cn2CCNC(=O)OC(C)(C)C`, 69.2%; for `COc1cc(OC)cc(C2C3=C(COC3=O)Nc3cc(OC)ccc32)c1` (stereo not given), 1.71% (active). As for `C/C(=N\NC(=S)N1CCCC1)c1ccccn1`, the growth was -13.4% (active). The result for `COc1ccc(C(=O)c2cc3c(N)c(C(=O)Nc4cccc(OC)c4)sc3nc2C)cc1` reads -44.5% (active); that for `Oc1ccc(Nc2nccc(-c3ccc4ccccc4c3)n2)cc1`, 7.93% (active); that for `COC(=O)c1ccc(NC(=O)CSc2nc(-c3ccc(F)cc3)nc3ccccc23)cc1`, 94.3%. As to `Cc1ccc2[nH]c(=O)c3c(c2c1)OC(N)=C(C#N)C31C(=O)c2cccc3cccc1c23` (stereo not given), the growth was 98.6%.

Regarding `CC(=O)Nc1nccs1`, the growth was 103%. On to `CN(C)c1ccc(/C=C/c2ccnc3c(O)cccc23)cc1`, for which the growth was -26% (active). For `O=C1c2cc3c(cc2-c2c1c1ccc(Cl)cc1c(=O)n2CCCn1ccnc1)OCO3` the value was -29.1% (active). For `CC/C(=C(/c1ccc(Cl)cc1)c1ccc(OCCCN(C)C)cc1)c1ccc(OC)cc1` the value was 46.2%; for `Cc1cc(NC(=O)Nc2cc(Cl)ccc2C)no1`, 88.4%. Take `CSc1nc2c(c(=O)[nH]1)C(c1ccc(C)cc1)C=C(C(=O)O)N2` (stereo not given): the growth is 114%.

For the compound `Cc1cccc(NC(=O)c2sc3nc4c(cc3c2N)CCCC4)c1`, the growth was 22.1%.

`Cc1nccc2c3ccc(OCc4cn(Cc5ccc(Br)cc5)nn4)cc3n(CCCc3ccccc3)c12`: the growth was 89%. For `O=C(O)c1cn(C2CC2)c2cc(N3CCN(S(=O)(=O)c4ccc(Cl)c(Cl)c4)CC3)c(F)cc2c1=O` the value was -38.3% (active); for `Cc1nn(-c2ccccc2)c2nc(N)c(C3=NCCO3)nc12`, 102%; for `CCOC(=O)N1CCN(S(=O)(=O)c2oc(-c3ccc(Cl)cc3)nc2C#N)CC1`, 56.4%. For `COC1=CC(=O)OC(c2ccc(OC)cc2)C1` (stereo not given) the value was 78.3%. For `CC(=O)Nc1nonc1-c1nc2ccccc2n1Cc1ccc(C(C)(C)C)cc1` the value was 56.8%; for `COc1c(C(=O)Nc2ccc(C)c(Br)c2)ccc2ccccc12`, 91.2%; for `CN(C)/C(N)=N/N=C(\c1ccccc1)c1ccccn1`, 98.5%. Consider `CCCCNC(=O)c1ccccc1C`, for which the growth is 84.4%. The result for `COc1ccc(C(=O)N2N=C(c3ccc(Br)cc3)CC2c2cn(-c3ccccc3)nc2-c2ccccc2)cc1` (stereo not given) reads 32.7%. For `COc1nc2ccccc2cc1-c1nc2c(cnn2-c2ccccc2)c(=O)[nH]1` the value was 11.2%; for `Clc1ccc(C2=NN=C3C(Cc4ccccc4)=Nc4ccccc4N3C2)cc1`, 25.2%. For `O=C1C(Cl)=C(Nc2cccc3ccccc23)C(=O)c2ccccc21` the value was 71.1%; for `COc1ccc(Cl)cc1NC(=O)c1cc2c([nH]1)-c1nc(N)sc1CCC2`, 56.9%. As for `COc1ccc2c(c1OC)CO[C@@H]2[C@H]1c2c(cc3c(c2OC)OCO3)CCN1S(=O)(=O)c1cn(C)cn1`, the growth is -0.0238% (active).

In the case of `c1ccc(-c2nc(N3CCNCC3)c3oc(-c4ccccc4)nc3n2)cc1`, the growth was -46.5% (active). As to `O=C1CN(CCN2CC(=O)N(Cc3ccccc3)C(=O)C2)CC(=O)N1Cc1ccccc1`, the growth is 97.7%. The result for `COc1cccc(-c2nc3sccn3c2-c2ccnc(NCCNS(=O)(=O)c3cccc(Cl)c3)c2)c1` reads 15.6%.

For `CCCCCCCC/C=C/CCCCCCCCC1=NCCN1CCO`, the growth is 8.59% (active). For `C[C@H]1[C@H](C)CC[C@]2(C(=O)O)CC[C@]3(C)C(=CC[C@@H]4[C@@]5(C)C/C(=C/c6cccnc6)[C@H](O)C(C)(C)[C@@H]5CC[C@]43C)[C@H]12` the value was -16.5% [100 µM] (active). The result for `Oc1ccc(CCC2CCNc3ccccc32)cc1` (stereo not given) reads 86.9%; that for `CC1CC2C3CCC4=CC(=O)CCC4(C)C3CCC2(C)C1(O)C(=O)CO` (stereo not given), 75.4%.

As for `Cc1ccc(C)n1-c1ccsc1C(=O)NNC(=O)C(Cl)Cl`, the growth is 106%.

As to `c1ccc(/C(=N\N=C(/c2ccccc2)c2cccs2)c2cccs2)cc1`, the growth is 91.1%.

The values are drawn from PubChem BioAssay (NCI).
